Experimental data reported in PubChem BioAssay (Tox21).
“And” between values parts separate entries of the source, which are not always exact repeats. Equal values may be shown once. Records with an inconclusive call do not appear. The source made the active and inactive calls. Unless noted, calls follow the shape of the full dose curve.

Columns and labels:
[1] = qHTS assay to identify small molecule antagonists of the sonic hedgehog signaling (Shh) pathway (AID 1259369); settings: NIH/3T3 Gli1-Luc reporter, Shh antagonist, luminescence 24 h; series mostly up to 92.4 µM; also: nearly all actives have a fitted effect of over 45% in size; also: potency is read from the fitted curve at half-maximal effect
In short: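 NIH/3T3 stable Gli1-Luc clone, 2,000 cells/well, 4hr settle; cpd + conditioned medium 24hr; Luc reagent 30min RT; luminescence.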

[2] = biological target: Estrogen receptor beta (Homo sapiens) (UniProt Q92731); assay: qHTS assay to identify small molecule antagonists of the estrogen receptor beta (ER-beta) signaling pathway (AID 1259378; active = well fitted inhibition curve with a large enough effect in the signal ratio in the repeat runs, not every such curve was filed as active; the % refers to the signal ratio; also: potency is read from the fitted curve at half-maximal effect); settings: ER-beta-UAS-bla HEK293T, beta-lactamase FRET ratio, 16 h; series mostly up to 92.4 µM
Sequence of Estrogen receptor beta (Homo sapiens) (Q92731 whole entry, looked up): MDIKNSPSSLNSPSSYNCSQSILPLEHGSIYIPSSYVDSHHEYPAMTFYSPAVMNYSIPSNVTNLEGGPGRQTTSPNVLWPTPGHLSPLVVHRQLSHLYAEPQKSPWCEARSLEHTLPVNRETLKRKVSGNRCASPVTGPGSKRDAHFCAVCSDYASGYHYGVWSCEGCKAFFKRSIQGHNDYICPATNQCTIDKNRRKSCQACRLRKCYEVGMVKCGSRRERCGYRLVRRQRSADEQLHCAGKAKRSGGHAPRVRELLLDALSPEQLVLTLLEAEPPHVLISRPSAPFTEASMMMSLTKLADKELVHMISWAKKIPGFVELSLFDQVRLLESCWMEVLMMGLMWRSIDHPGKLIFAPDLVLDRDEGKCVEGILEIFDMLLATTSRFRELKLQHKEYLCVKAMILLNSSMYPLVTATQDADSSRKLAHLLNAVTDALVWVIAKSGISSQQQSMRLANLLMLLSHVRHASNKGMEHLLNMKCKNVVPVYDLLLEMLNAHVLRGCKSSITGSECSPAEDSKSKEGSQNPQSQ
In short: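 ER-beta-UAS-bla HEK293T (GripTite) cells in 2% charcoal-stripped FBS medium were preincubated 6 hr at 37C, dosed with compound, then stimulated with 1 nM E2 (final) for 16 hr; beta-lactamase reporter read by B/G FRET fluorescence after 2 hr substrate loading.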

[3] = qHTS assay to identify small molecule agonists of the androgen receptor (AR) signaling pathway in the presence of an antagonist - cell viability counter screen (AID 1259379; active = well fitted curve in the direction sought with a large enough effect in the repeat runs; an effect the other way counts as inactive or inconclusive; also: nearly all actives have a fitted effect of over 25% in size; also: potency is read from the fitted curve at half-maximal effect;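 as to activity change, negative = cytotoxicity: MDA-kb2 human breast cancer cells carrying an MMTV luciferase reporter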); settings: MDA-kb2 viability, CellTiter-Fluor, 16 h; series mostly up to 92.4 µM
In short: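 MDA-kb2 viability measured by CellTiter-Fluor fluorescence in the same wells as the luciferase signal; nilutamide 3.0uM final; 15-point compound titration; 16 hr at 37C.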

[4] = qHTS assay to identify small molecule agonists of the estrogen receptor beta (ER-beta) signaling pathway - cell viability counter screen (AID 1259380; active = well fitted curve in the direction sought with a large enough effect in the repeat runs; an effect the other way counts as inactive or inconclusive; also: nearly all actives have a fitted effect of over 30% in size; also: potency is read from the fitted curve at half-maximal effect); settings: ER-beta-bla HEK293T viability, CellTiter-Glo luminescence, 16 h; series mostly up to 92.4 µM
In short: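 Measured: luminescence from CellTiter-Glo after 30 min at room temperature, added to wells already read for the LiveBLAzer FRET reporter (2 hr substrate); ER-beta-UAS-bla HEK293T cells had 16 hr compound treatment at 37C, 5% CO2.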

[5] = biological target: Estrogen receptor (Homo sapiens) (UniProt P03372); assay: qHTS assay to identify small molecule agonists of the estrogen receptor alpha (ER-alpha) signaling pathway in the presence of an antagonist (AID 1259383); settings: VM7Luc4E2 cells, ERE-luciferase, +ICI-182,780, 22 h; series mostly up to 92.4 µM; also: top concentration of the series differs between compounds; nearly all actives have a fitted effect of over 15% in size
Sequence of Estrogen receptor (Homo sapiens) (P03372 whole entry, looked up): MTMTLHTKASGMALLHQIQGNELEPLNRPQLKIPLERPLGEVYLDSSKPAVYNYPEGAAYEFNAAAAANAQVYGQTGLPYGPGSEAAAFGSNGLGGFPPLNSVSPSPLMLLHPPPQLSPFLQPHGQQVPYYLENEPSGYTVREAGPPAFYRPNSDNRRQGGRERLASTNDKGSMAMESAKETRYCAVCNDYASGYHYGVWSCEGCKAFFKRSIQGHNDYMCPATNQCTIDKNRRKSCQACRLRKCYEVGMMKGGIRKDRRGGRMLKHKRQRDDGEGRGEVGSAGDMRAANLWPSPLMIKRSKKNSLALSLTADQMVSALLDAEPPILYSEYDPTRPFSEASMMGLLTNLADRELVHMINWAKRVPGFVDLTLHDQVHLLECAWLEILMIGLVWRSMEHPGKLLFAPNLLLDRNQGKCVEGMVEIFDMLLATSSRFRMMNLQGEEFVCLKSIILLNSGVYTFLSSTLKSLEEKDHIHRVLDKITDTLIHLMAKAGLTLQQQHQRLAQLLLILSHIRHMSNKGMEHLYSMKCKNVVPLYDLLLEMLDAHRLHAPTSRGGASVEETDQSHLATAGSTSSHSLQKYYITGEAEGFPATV
In short: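 Quantitative HTS confirmation: compounds titrated at 15 concentrations onto estrogen-deprived VM7Luc4E2 cells carrying a four-ERE luciferase construct, with ICI-182,780 present at 10.0nM final. Signal is luminescence after 22hr exposure.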

[6] = qHTS assay to identify small molecule agonists or antagonists of the thyroid stimulating hormone receptor (TSHR) signaling pathway - wild type cell line counter screen (AID 1259384); settings: HEK293 wild type, cAMP HTRF counter-screen, active compounds read high; series mostly up to 92.4 µM
In short: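 Wild-type HEK293 cells were plated 18 h at 37 C/5% CO2, pin-dosed with compound plus Ro20-1724 medium, held 30 min at room temperature, then given cAMP-d2 and anti-cAMP-cryptate; fluorescence was read after 1 h. Fifteen concentrations, triplicate.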

[7] = biological target: Androgen receptor (Homo sapiens) (UniProt P10275); assay: qHTS assay to identify small molecule agonists of the androgen receptor (AR) signaling pathway in the presence of an antagonist (AID 1259381); settings: MDA-kb2 MMTV-luciferase, AR agonist + nilutamide, 16 h; series mostly up to 92.4 µM; also: nearly all actives have a fitted effect of over 15% in size
Sequence of Androgen receptor (Homo sapiens) (P10275 whole entry, looked up): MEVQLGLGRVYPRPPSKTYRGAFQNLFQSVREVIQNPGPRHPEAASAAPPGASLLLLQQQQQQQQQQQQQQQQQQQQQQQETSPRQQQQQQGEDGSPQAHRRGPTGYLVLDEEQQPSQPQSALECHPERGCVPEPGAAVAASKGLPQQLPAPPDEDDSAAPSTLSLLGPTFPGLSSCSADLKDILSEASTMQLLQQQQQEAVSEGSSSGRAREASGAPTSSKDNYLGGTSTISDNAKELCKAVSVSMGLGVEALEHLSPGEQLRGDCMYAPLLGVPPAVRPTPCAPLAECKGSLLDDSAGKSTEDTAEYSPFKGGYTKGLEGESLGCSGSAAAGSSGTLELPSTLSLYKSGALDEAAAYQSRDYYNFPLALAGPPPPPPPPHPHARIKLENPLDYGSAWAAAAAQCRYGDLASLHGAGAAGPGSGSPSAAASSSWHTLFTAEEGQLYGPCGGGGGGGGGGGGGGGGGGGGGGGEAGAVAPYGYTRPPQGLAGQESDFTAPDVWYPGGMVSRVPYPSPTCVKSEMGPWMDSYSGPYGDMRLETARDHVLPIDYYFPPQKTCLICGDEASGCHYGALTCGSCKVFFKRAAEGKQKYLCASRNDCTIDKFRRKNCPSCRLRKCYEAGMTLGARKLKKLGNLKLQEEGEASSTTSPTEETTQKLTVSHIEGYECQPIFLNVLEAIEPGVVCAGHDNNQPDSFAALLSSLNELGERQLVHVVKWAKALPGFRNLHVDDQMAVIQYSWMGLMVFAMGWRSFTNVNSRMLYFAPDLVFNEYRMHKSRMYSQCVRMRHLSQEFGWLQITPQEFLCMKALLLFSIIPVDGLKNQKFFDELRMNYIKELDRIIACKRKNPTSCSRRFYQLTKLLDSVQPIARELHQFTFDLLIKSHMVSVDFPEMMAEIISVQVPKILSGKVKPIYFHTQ
In short: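 Luminescent ONE-Glo read, 30min at room temperature, follows 16hr compound exposure (15 concentrations) of MDA-kb2 cells at 37C, 0% CO2, with nilutamide added at 3.0uM final.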

[8] = qHTS assay to identify small molecule antagonists of the estrogen receptor beta (ER-beta) signaling pathway - cell viability counter screen (AID 1259382; active = well fitted curve in the direction sought with a large enough effect in the repeat runs; an effect the other way counts as inactive or inconclusive; also: nearly all actives have a fitted effect of over 55% in size; also: potency is read from the fitted curve at half-maximal effect); settings: ER-beta-UAS-bla HEK293T viability, CellTiter-Glo luminescence, 16 h; series mostly up to 92.4 µM
In short: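 Readout: luminescence, CellTiter-Glo, same wells as bla assay. System: ER-beta-UAS-bla GripTite HEK293T, 2% charcoal-stripped FBS. Exposure: compounds plus 1nM 17-beta-estradiol, 16 hr, 37C.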

[9] = biological target: Thyrotropin receptor (Homo sapiens) (UniProt P16473); assay: qHTS assay to identify small molecule antagonists of the thyroid stimulating hormone receptor (TSHR) signaling pathway (AID 1259385); settings: TSHR-HEK293 cAMP HTRF, TSH-stimulated antagonist mode; series mostly up to 92.4 µM; also: nearly all actives have a fitted effect of over 20% in size
Sequence of Thyrotropin receptor (Homo sapiens) (P16473 whole entry, looked up): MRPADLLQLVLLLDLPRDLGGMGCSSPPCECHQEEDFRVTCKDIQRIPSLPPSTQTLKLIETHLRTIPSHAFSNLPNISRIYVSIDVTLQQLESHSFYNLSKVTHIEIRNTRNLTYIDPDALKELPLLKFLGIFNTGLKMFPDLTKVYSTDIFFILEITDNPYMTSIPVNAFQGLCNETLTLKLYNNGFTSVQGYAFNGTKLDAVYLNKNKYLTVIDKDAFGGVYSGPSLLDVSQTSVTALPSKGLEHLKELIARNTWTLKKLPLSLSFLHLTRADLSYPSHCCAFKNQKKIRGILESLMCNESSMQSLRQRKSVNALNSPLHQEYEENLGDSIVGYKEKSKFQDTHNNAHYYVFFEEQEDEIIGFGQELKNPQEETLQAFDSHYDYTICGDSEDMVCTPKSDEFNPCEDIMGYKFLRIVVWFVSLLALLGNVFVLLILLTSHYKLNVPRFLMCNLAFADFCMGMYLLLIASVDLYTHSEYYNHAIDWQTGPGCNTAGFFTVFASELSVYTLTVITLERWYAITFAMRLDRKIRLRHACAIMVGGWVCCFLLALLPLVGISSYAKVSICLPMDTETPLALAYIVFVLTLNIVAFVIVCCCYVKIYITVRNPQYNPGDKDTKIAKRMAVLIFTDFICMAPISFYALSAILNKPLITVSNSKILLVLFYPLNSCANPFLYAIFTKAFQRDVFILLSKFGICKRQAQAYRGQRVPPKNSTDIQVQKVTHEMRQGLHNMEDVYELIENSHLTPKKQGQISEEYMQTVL
In short: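 TSHR-HEK293 cells were plated and held 18 h at 37C/5% CO2, then given compound plus Ro20-1724 and stimulated with TSH at 1.5 ng/mL final. After 30 min at room temperature, cAMP was detected with cAMP-d2/anti-cAMP-cryptate (1 h) by fluorescence.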
% is scaled to controls: 0 for no effect and ±100 for the full control effect.

CCCCCCCCCCCCOCCOCCOCCOCCOCCOCCOCCOCCOCCO
active: Potency [1] 7.5 µM | Potency [2] 8.41 µM | Potency [3] 13.3 µM | Potency [4] 26.6 µM
inactive: Potency [5] | outcome [6]

CCCC(=O)OCOC(=O)C1=C(C)NC(C)=C(C(=O)OC)C1c1cccc(Cl)c1Cl (stereo not drawn)
inactive: Potency [1] | Potency [3] | Potency [4] | outcome [7] | Potency [5] | outcome [6]

CCC(=O)OC(=O)CC
inactive: Potency [1] | Potency [2] | Potency [3] | Potency [8] | Potency [5] | outcome [6] | Potency [9]

C=C(C)C(=O)OCCCCCCCCCC
inactive: Potency [3] | Potency [4] | Potency [8] | Potency [5] | outcome [6]
active: Potency [1] 13.8 µM

CCCCCCCCCCCCCC[N+](C)(C)C
inactive: Potency [5]
active: Potency [1] 27.3 µM and 531 nM | Potency [3] 33.2 µM and 24.3 µM and 10.6 µM | Potency [4] 26.4 µM and 27.3 µM | Potency [8] 26.4 µM and 30.6 µM and 33.5 µM

O=C(O)CN(CCN(CC(=O)O)CC(=O)O)CC(=O)O
inactive: activity change, negative = inhibition [1] 12.7% [at 3.27 µM] | activity change, negative = cytotoxicity [3] -0.833% [at 3.27 µM] | activity change, negative = cytotoxicity [4] 0.439% [at 3.32 µM] | activity change, negative = cytotoxicity [8] 2.74% [at 3.27 µM] | cAMP activity change [6] -0.412% [at 3.27 µM]

COc1ccc2c(c1)c(CC(=O)OC/C=C(\C)CC/C=C(\C)CCC=C(C)C)c(C)n2C(=O)c1ccc(Cl)cc1
inactive: Potency [1] | Potency [3] | Potency [4] | Potency [8] | Potency [5] | outcome [6] | Potency [9]

O=C1CCc2ccc(OCCCCN3CCN(c4cccc(Cl)c4Cl)CC3)cc2N1
active: Potency [1] 11.9 µM | Potency [3] 26.6 µM | Potency [4] 10.6 µM | Potency [8] 33.5 µM
inactive: outcome [6] | Potency [9]
